# The panel holds about 83,000 compounds, 20% with a hit somewhere; the sample as a whole holds those more often.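 Assay: single dose, 48 h. Readout: percent growth (0 = no net growth; negative = cell death). Active: <10.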 Values without a mark were called inactive. The source made the active and inactive calls.
# How the values were obtained:
# Assay in all cases: NCI-60 one-dose screen, 48 h (100 = growth as untreated, 0 = no growth, -100 = all killed)
# Settings in all cases: 10 µM unless noted
# [1] = test system: RPMI-8226 leukemia
# [2] = test system: OVCAR-8 ovarian
# [3] = test system: OVCAR-5 ovarian
# [4] = test system: OVCAR-4 ovarian
# [5] = test system: SK-OV-3 ovarian
# [6] = test system: IGROV1 ovarian
# [7] = test system: OVCAR-3 ovarian
# [8] = test system: HS 578T breast
# [9] = test system: NCI/ADR-RES ovarian
# [10] = test system: T-47D breast
# [11] = test system: BT-549 breast
# [12] = test system: MDA-MB-435 melanoma
# [13] = test system: SW-620 colon
# [14] = test system: MCF7 breast
# [15] = test system: HCT-116 colon
# [16] = test system: HCC-2998 colon
# [17] = test system: KM12 colon
# [18] = test system: SR leukemia
Compound,growth [1],growth [2],growth [3],growth [4],growth [5],growth [6],growth [7],growth [8],growth [9],growth [10],growth [11],growth [12],growth [13],growth [14],growth [15],growth [16],growth [17],growth [18]
CSc1nc(Nc2cccc(NC(=O)CCl)c2)c(C#N)c(-c2cccc([N+](=O)[O-])c2)n1,-14.1% (active),37%,78.7%,28.7%,95.5%,0.383% (active),6.67% (active),52%,56.7%,12.2%,14.3%,45.3%,7.84% (active),0% (active),-6.05% (active),105%,88.5%,
CC(=O)OCCC/C(=C/c1cc2ccccc2c2ccccc12)[N+](=O)[O-],,-100% (active),-95.1% (active),0.455% (active),44.7%,,-99.1% (active),-46.2% (active),-29.4% (active),-66.7% (active),-50% (active),-36.2% (active),-88.2% (active),-87.8% (active),-100% (active),-99.5% (active),-99.2% (active),-45.8% (active)
CC(C)C1=C[C@@]23CC[C@@H]4[C@](C)(CCC[C@@]4(C)C(=O)N4CCCNCC4)[C@H]2C[C@@H]1[C@H]1C(=O)CCC(=O)[C@H]13,100%,96.6%,97.9%,98.8%,107%,99.2%,115%,106%,94.9%,100%,104%,109%,105%,90.4%,103%,107%,101%,
NC(CSC(c1ccccc1)(c1ccccc1)c1ccc(Cl)cc1)C(=O)O (stereo unspecified),,-15.9% (active),12.2%,63.2%,17.2%,,-41.4% (active),-36.2% (active),-20.5% (active),23.7%,27.1%,-40.2% (active),19.2%,8.48% (active),4.19% (active),-36.3% (active),1.65% (active),-24.5% (active)
Cc1nc2ccccc2n1C(=O)C[C@@H]1NC(=S)NC1=O,111%,93.6%,85.6%,101%,100%,94.8%,108%,104%,101%,96.7%,95.5%,97.8%,99.4%,93.9%,92.5%,102%,102%,
CSc1nc(Nc2cccc(NC(=O)/C(C#N)=C/c3c(Cl)cccc3Cl)c2)c(C#N)c(-c2cccc([N+](=O)[O-])c2)n1,26.8%,53.6%,67.5%,49.7%,99.2%,29.2%,31%,66.9%,60.5%,37.6%,71.6%,43.2%,38.1%,11.3%,35.6%,60.8%,78.3%,
COc1ccc(Nc2c3c4c(cccc4[nH]c2=O)C(=O)c2ccccc2-3)cc1,5.52% (active),13.1%,24.1%,58.4%,-5.92% (active),-11.9% (active),-39% (active),-12.4% (active),0.0341% (active),75.6%,6.53% (active),-52.4% (active),19%,0.568% (active),4.08% (active),-5.28% (active),-36.2% (active),
O=C(/C=C/c1ccccc1)c1ccc(O)c(CN2CCN(c3cc4c(cc3F)c(=O)c(C(=O)O)cn4C3CC3)CC2)c1,-7.8% (active),9.75% (active),38.2%,85%,20.3%,28.7%,18.4%,31%,49%,27.9%,28.2%,18.6%,23.4%,8% (active),3.95% (active),41.2%,31.8%,
NC(N)=N/N=C(/c1ccccc1)c1ccc(F)cc1,,-65.7% (active),4.37% (active),27.9%,17.6%,,-48.8% (active),-13.4% (active),-37.3% (active),51.2%,14.7%,-19.2% (active),28.8%,12.3%,2.71% (active),-43.7% (active),-7.82% (active),-19.4% (active)
O=C(N=Nc1c(O)[nH]c2ccccc12)c1cc(-c2ccccc2)on1,112%,102%,99.8%,104%,116%,104%,111%,96.7%,105%,97.6%,109%,110%,97.8%,87.9%,99.7%,111%,101%,
C=C(C)[C@@H]1CC[C@]2(C(=O)OC)CC[C@]3(C)[C@H](CC[C@@H]4[C@@]5(C)C/C(=C/c6ccc(OC)cc6)C(=O)C(C)(C)[C@@H]5CC[C@]43C)[C@@H]12,54.8%,102%,93.4%,85.8%,102%,100%,86.7%,94.9%,93.2%,101%,96.6%,72.1%,62.5%,49.1%,41.8%,92.4%,94.3%,
COc1cccc(Nc2nc(SC)nc(-c3cccc([N+](=O)[O-])c3)c2C#N)c1,95%,36.4%,81.6%,-1.38% (active),31.3%,74.7%,51.8%,45%,70.2%,62.4%,96.1%,80.9%,75%,72.9%,28.2%,95.3%,98.4%,
Cc1ccc(NS(=O)(=O)c2ccc(-c3cnc(C4CC4)o3)cc2)cc1C,12.4%,28.2%,37.6%,43.2%,30.7%,29.5%,-1.67% (active),14.3%,-10.9% (active),26.4%,35.5%,4.45% (active),19.7%,12.1%,19.4%,45%,42.8%,
COc1cc2nc(N3CCCC3)nc(NCCc3ccccc3)c2cc1OC,-21.8% (active),65.6%,39.5%,-2.44% (active),84.7%,70.3%,82.5%,98.4%,61.8%,80.8%,82.6%,91.5%,0.907% (active),35.4%,2.87% (active),70.6%,96.3%,
CN(C)S(=O)(=O)c1ccc(S(=O)(=O)Nc2cccc(Cl)c2N2CCCCC2)cc1,48%,92%,89.4%,68.2%,98.3%,82.5%,90.6%,91.8%,76.6%,67.4%,88.4%,92.3%,97.1%,84.1%,61.6%,94.5%,94.5%,
CC1=CC(C)(C)Nc2ccc(Cc3ccc4c(c3)C(C)=CC(C)(C)N4)cc21,,96.9%,89.7%,72.2%,,92.7%,97.4%,103%,100%,76.2%,80.1%,120%,130%,84.2%,83.5%,,105%,118%
c1ccc(-c2c(-c3ccccc3)[n+](Cc3ccc4ccccc4c3)c(-c3ccc(-c4nc5ccccc5s4)cc3)n2Cc2ccc3ccccc3c2)cc1,-40.5% (active),-85.4% (active),-93% (active),-62.9% (active),-97.4% (active),-84.8% (active),-89.4% (active),-45.3% (active),-52.1% (active),-78.2% (active),-87.5% (active),-76.9% (active),-78.3% (active),-65.5% (active),-83.5% (active),-93.8% (active),-88.1% (active),
COc1cccc(-c2nc3sccn3c2-c2ccnc(NCCNS(=O)(=O)c3ccc(F)cc3)c2)c1,-14.1% (active),20.1%,49.3%,22.3%,43.7%,28.6%,42%,52.4%,10.7%,-4.43% (active),9.19% (active),23.3%,42.5%,18.7%,22.2%,50.1%,22.3%,

# From PubChem BioAssay (NCI)
